Screening data from PubChem.
Only some compounds are listed: those with a hit (about 2.3% of all), similar ones and a draw of the others.
PTHR1 ag: qHTS for PTHR1 Agonists: Primary Screen. Potency, µM (highest dose often 115 µM), inactives show top-dose activation, actives largely listed as activators. Parathyroid hormone/parathyroid hormone-related peptide receptor (Homo sapiens), Q03431. AID 743266, 2014. hit rate 0.075% among 410,000. HEK293 GP2 PTHR1 cells, GloSensor cAMP luminescence, 1 h; further: nearly all actives have a fitted effect of over 55% in size
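HEK-293-derived GP2 cells expressing PTHR1 and a GloSensor cAMP reporter, 3,000/well, plated overnight, given luciferin plus IBMX (each 0.5 mM as added) for 1 h at 37 °C, then compound for 1 h at 37 °C. Luminescence was read after 15 min at room temperature.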
GLP-1R agonist: qHTS of GLP-1 Receptor Agonists; Glucagon-like peptide 1 receptor (Homo sapiens), P43220; HEK293 GLP-1R CRE-luciferase, luminescence, 4-6 h; cells express a hypersensitive GLP-1R form; Potency, µM (titrated, usually from 45.6 µM), for inactives: at the top dose activation, most hits filed as activators; hit rate 0.007% among 380,000; AID 624172, 2012; further: % of control where 0% means no effect
GLP1R inv ag: qHTS of GLP-1 Receptor Inverse Agonists (Inhibition Mode); Glucagon-like peptide 1 receptor (Homo sapiens), P43220; HEK293 GLP-1R CRE-luciferase, luminescence, 24 h; GLP-1R form is constitutively active; Potency, µM (titrated, usually from 38.3 µM), for inactives: at the highest dose activity change, negative = inhibition, usual class: inhibitors; hit rate 1.6% among 410,000; further: on the % scale 0 is the no-effect control and ±100 the full control effect; nearly all actives have a fitted effect of over 55% in size
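Luminescence readout: a drop in cAMP-driven luciferase signal flags inverse agonism at a constitutively active GLP-1R stably expressed in HEK293. Compound exposure lasted 24 hr at 37 deg C, 5% CO2.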
12-LOX inh: Primary qHTS assay for inhibitors of human arachidonate 12S-lipoxygenase (ALOX12): Round 2; hit rate 1.1% among 580,000; Polyunsaturated fatty acid lipoxygenase ALOX12 (Homo sapiens), P18054; purified 12hLO, xylenol orange hydroperoxide absorbance; Potency, µM (doses to about 108 µM), for inactives: top-dose activity change, negative = inhibition, usual class: inhibitors; AID 1671190, 2021; further: on the % scale 0 is the no-effect control and ±100 the full control effect
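Purified human 12hLO at 150 nM in 25 mM Hepes, 0.01% Triton X-100, pH 7.0, preincubated 15 min at room temperature with compound. Reaction started with 40 uM arachidonic acid, 30 min at room temperature. Hydroperoxide measured by Fe-xylenol orange, 573/405 nm absorbance ratio.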
GLS inhibitor: qHTS for Inhibitors of Glutaminase (GLS); Glutaminase kidney isoform, mitochondrial (Homo sapiens), O94925; GLS enzymatic activity, qHTS titration; Potency, µM (titrated, usually from 45.5 µM), without a hit: at the top dose activity change, negative = inhibition, usual class: inhibitors; hit rate 0.21% among 410,000; further: on the % scale 0 is the no-effect control and ±100 the full control effect
Target sequence (O94925 whole entry, looked up, canonical isoform): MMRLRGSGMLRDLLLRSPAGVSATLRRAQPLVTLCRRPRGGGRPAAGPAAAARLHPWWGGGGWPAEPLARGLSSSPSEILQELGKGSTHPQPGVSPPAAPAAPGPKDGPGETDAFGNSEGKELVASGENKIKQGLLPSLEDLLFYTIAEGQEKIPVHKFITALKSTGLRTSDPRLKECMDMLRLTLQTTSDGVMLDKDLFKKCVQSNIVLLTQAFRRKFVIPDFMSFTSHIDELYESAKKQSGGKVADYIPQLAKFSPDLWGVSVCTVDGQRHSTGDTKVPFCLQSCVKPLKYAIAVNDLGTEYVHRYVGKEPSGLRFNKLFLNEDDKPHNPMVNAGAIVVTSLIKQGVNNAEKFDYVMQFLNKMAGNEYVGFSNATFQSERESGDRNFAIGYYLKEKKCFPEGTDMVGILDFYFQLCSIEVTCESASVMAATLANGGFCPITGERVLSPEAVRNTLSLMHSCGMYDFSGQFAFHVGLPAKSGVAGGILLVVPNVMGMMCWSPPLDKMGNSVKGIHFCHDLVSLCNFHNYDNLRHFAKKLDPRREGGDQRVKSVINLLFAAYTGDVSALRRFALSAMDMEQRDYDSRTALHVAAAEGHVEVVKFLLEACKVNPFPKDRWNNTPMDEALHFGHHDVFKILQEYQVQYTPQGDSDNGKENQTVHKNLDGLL
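Coupled fluorescence readout: glutamate oxidase/HRP/Amplex Red detect glutamate formed by hKGA from L-glutamine (1 mM solution added). Buffer 45 mM KH2PO4 pH 8.2, 0.02% Tween-20; reads at t0 and 30 min RT.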
GRP78 ERSR act: qHTS for Inducers of the Endoplasmic Reticulum Stress Response (ERSR) in Human Glioma: qHTS; U87-MG GRP78 promoter luciferase reporter, 16 h; Potency, µM, inactives show at the highest dose activation, usual class: activators; hit rate 0.02% among 420,000; further: series mostly up to about 76 µM; % of control where 0% means no effect; nearly all actives have a fitted effect of over 35% in size
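ERSR induction read as luciferase luminescence (Bright-Glo, 10 min at room temperature) in stably transfected human U87-MG glioma cells exposed to compounds for 16 h, using GRP78 as sensor.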
* marks the source's active call; other numbers are inactive results; i = inactive; u = inconclusive; x = not tested or not shown; [ ] = dose if it differs, or a comment. The call rests on the fitted dose curve; in most records, active means well fitted curve in the direction sought with a large enough effect; inconclusive means small, poorly fitted or top-dose-only effect, or another doubt; inactive means no such curve, though single readings can be large; an effect the other way counts as inactive or inconclusive. Potency means the concentration at half of the fitted maximal effect.

SMILES	PTHR1 ag	GLP-1R agonist	GLP1R inv ag	12-LOX inh	GLS inhibitor	GRP78 ERSR act
CC(C(=O)Nc1ccccc1-c1ccccc1)N1CCCCC1 (stereo unspecified)	-17%	0%	10µM*	-17%	6%	-3%
N#Cc1ccc(N2C[C@@H]3OCC(=O)N(CC4CCCCC4)[C@@H]3C2)nc1	x	x	x	8%[176 µM]	x	x
O=C(Nc1ccccc1Cl)C1CCCN(c2ncnc3c2nc2n3CCCCC2)C1 (stereo unspecified)	-26%	11%	3.2µM*	5%	-6%	-5%
O=C(O)C(c1ccccc1)N1C(=O)/C(=C\c2ccc(-c3ccccc3Cl)o2)SC1=S (stereo unspecified)	i	-2%	-17%	16%	-4%	2%
Cc1ccnc2c(O)cccc12	x	x	x	x	x	-3%
Cc1nc(CN2CCCC(CCc3ccccc3C(F)(F)F)C2)no1 (stereo unspecified)	x	x	x	31%	x	x
OCCC1CN(Cc2ccccc2O)CCN1CCCc1ccccc1 (stereo unspecified)	i	-3%	u	0%	22%	-3%
Cc1cccc2nc(-c3ccccc3)nc(N3CCC(O)(c4ccc(Cl)cc4)CC3)c12	-18%	-12%	3.5µM*	-8%	7%	-8%
COc1ccc(-c2csc(C(C)(O)c3cccc(OC)c3)n2)cc1 (stereo unspecified)	-28%	4%	10µM*	u	-2%	-1%
Oc1c(/C=C/C=C/C=Nc2ccccc2)sc(=S)n1Cc1ccccc1	i	-3%	u	13µM*	0%	1%
CC(C)(C)c1ccc(-n2ncc3c2CCCC3NC(=O)c2ccco2)cc1 (stereo unspecified)	-29%	-2%	10µM*	5%	-1%	-6%
Cc1ccccc1NC(=O)CNc1nc(Nc2ccccc2)nc(Nc2ccccc2)n1	x	x	x	16µM*	x	x
O=C1NC(c2ccccc2)=N/C1=C/c1ccco1	-4%	10%	15%	u	9%	3%
CCn1nccc1C(=O)N1CCC2(CC1)NC(=O)N(c1cccc(F)c1)N2	x	x	x	4µM*	x	x
CCOc1cc(/C=C2\CCC/C(=C\c3cc(Cl)c(O)c(OCC)c3)C2=O)cc(Cl)c1O	-10%	-37%	10µM*	u	-1%	-15%
COc1ccc(CN2CCN(CCc3ccccc3)C(CCO)C2)c(O)c1 (stereo unspecified)	-9%	11%	11µM*	-4%	18%	-3%
COc1ccc(NS(=O)(=O)c2ccc(NC(=S)NCC3CCCO3)cc2)cc1 (stereo unspecified)	-70%	-5%	u	42%	-1%	-4%
O=C(Nc1ccc2c(c1)OCCO2)c1cc2cc(Br)ccc2[nH]1	x	x	x	14µM*	x	x
COc1ccc(NC(=S)Nc2ncccc2C)c(OC)c1	-56%[57.5 µM]	2%	2%	u	0%	7%
COc1ccc(-n2c3c(cc(C(=O)NNc4ccccc4C)c2=O)C(=O)CC(C)(C)C3)cc1	-11%	11%	u	u	0%	-3%
CS(=O)(=O)Nc1ccc(Cc2ccc(NS(C)(=O)=O)cc2)cc1	-27%	-7%	u	u	9%	-6%
Cc1ccc(C(=O)OCC(=O)c2ccco2)s1	x	x	x	32µM*	x	x
COc1ccc(C(C(=O)NC2CCCC2)N(C(=O)c2ccoc2C)c2ccc(C)c(C)c2)cc1 (stereo unspecified)	i	9%	10µM*	-4%	3%	-1%
S=c1[nH]nc(-c2cc(-c3ccccc3)n[nH]2)n1/N=C/c1ccc(Br)s1	i	23%	185%	25µM*	0%	1%
Cn1c(=S)c2[nH]c(SCCN)nc2n(C)c1=O	-13%	-3%	u	u	2%	-5%
SMILES	PTHR1 ag	GLP-1R agonist	GLP1R inv ag	12-LOX inh	GLS inhibitor	GRP78 ERSR act
COc1cccc(N2CC(C(=O)N3CCC(C(=O)NCc4cccc(F)c4)C3)NC2=O)c1 (stereo unspecified)	x	x	x	9%	x	x
Cc1ccc(OCCCNC2CCCC2)cc1	-5%	-5%	0%	-18%	1%	-3%
COC(=O)c1cc(C(=O)N2CCN(c3ncccn3)CC2)cc([N+](=O)[O-])c1	-1%	7%	0%	-23%	-17%	-4%
CCC(C)(C)NC(=O)c1ccccc1Oc1ccccc1	i	13%	14µM*	-7%	-5%	-1%
N#C/C(=C/c1cccc(F)c1)S(=O)(=O)c1ccc(Br)cc1	x	x	x	22µM*	x	x
O=C1c2cccc(Cl)c2C(=O)c2c1cccc2N1CCCC1	i	10%	6.3µM*	0%	-8%	2%
S=c1[nH]nc(C2CCCCC2)n1/N=C/c1ccccc1	i	11%	-19%	0%	-21%	2%
Cc1ccccc1NC(=O)c1sc2nc(N3CCOCC3)c3c(c2c1N)CCCC3	-4%	u	34%	u	-4%	2%
CCSC1=C(C#N)C(c2ccc(F)cc2)CC(=O)N1 (stereo unspecified)	-17%	0%	-17%	19%[57.4 µM]	-23%	-4%
O=C1C(=C(O)c2ccccc2)C(=O)c2ccccc21	-1%[57.5 µM]	4%	12%	u	14%	-2%
O=C(N/N=C1\CCCc2c1[nH]c1ccc(Cl)cc21)c1ccncc1	-10%	0%	7.1µM*	-12%	-5%	3%
CC(C)C(=O)/C(C#N)=C\c1ccc(C#N)cc1	x	x	x	-16%	x	x
CC(NCc1ccc(-c2ccccc2)cc1)C(O)c1ccccc1 (stereo unspecified)	-7%	-5%	7.9µM*	u	-3%	-6%
Cc1ccc(C(=O)CC2(O)C(=O)N(CN3CCOCC3)c3ccccc32)s1 (stereo unspecified)	x	x	x	33%	x	x
